Compound activity as filed in PubChem BioAssay.
LMNA splice mod: qHTS Assay for Modulators of Lamin A Splicing; Potency, µM (doses to about 46.1 µM), inactives show top-dose ratio change, negative = inhibition, most hits filed as inhibitors; HeLa LMNA splicing GFP/RFP minigene ratio, 48 h; 0.01% of 200,000 active; active means well fitted inhibition curve with a large enough effect in the signal ratio, with a control signal flat, not every such curve was filed as active; inconclusive means small, poorly fitted or top-dose-only effect, or effect the other way, or a change in a side signal; the % refers to the signal ratio; further: potency means the concentration at half of the fitted maximal effect
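S3 HeLa cells stably expressing lamin A-EGFP splicing minigene plus DsRed2, 600 cells/well, 48 h compound exposure at 37C. Laser-scanning cytometry; analysed as GFP (500-530 nm)/RFP (575-640 nm) total intensity ratio; 0.5% DMSO vehicle.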
ALDH1A1 block: qHTS Assay for Inhibitors of Aldehyde Dehydrogenase 1 (ALDH1A1) | AID 1030, 2008 | 7.3% of 220,000 active | Purified ALDH1A1, NADH fluorescence, propionaldehyde substrate | Potency, µM (doses to about 75.3 µM), without a hit: at the top dose activity, negative = inhibition, usual class: inhibitors | Aldehyde dehydrogenase 1A1 (Homo sapiens), P00352;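 further: potency means the concentration at half of the fitted maximal effect; plate controls were no enzyme wells and a reference inhibitor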
Target sequence (P00352 whole entry, looked up): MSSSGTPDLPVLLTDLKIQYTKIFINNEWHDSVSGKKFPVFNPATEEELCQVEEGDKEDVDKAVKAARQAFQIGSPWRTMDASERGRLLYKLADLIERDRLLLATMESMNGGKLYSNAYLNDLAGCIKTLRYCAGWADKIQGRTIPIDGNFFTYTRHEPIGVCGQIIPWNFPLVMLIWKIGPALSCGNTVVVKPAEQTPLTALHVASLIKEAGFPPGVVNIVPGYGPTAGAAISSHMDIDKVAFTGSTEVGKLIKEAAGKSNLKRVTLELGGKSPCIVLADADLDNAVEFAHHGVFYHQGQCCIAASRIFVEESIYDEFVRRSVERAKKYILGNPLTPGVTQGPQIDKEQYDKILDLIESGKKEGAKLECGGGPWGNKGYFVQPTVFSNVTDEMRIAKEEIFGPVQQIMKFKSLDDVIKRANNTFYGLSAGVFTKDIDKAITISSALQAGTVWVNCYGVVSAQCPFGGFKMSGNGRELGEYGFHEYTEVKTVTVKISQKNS
PNC assembly inh: High Content Assay for Compounds that inhibit the Assembly of the Perinucleolar Compartment | 3.1% of 140,000 active | PC3M PTB-GFP, PNC prevalence imaging, 16 h; stronger effect = lower value | activity change (PNC), negative = inhibition, % at 10 µM;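 active means readout at or below -70, meaning at least 70% loss of cells showing the perinucleolar compartment, a nuclear body marking cancer cells; inconclusive means readout between -30 and a set limit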;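 further: plate controls were DMSO wells for no effect and camptothecin positive control wells for full effect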
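Compounds are pinned in duplicate onto adhered PC3M cells stably expressing GFP-tagged PTB and incubated 16 h at 37 C. Cells are then fixed, nuclei stained with Hoechst, and PNC-positive cells counted.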
HPGD inh: qHTS Assay for Inhibitors of HPGD (15-Hydroxyprostaglandin Dehydrogenase); 4.3% of 150,000 active; Potency, µM, without a hit: at the top dose activity change, negative = inhibition, actives largely listed as inhibitors; AID 894, 2007; purified HPGD, NADH fluorescence kinetic, PGE2 substrate; further: potency means the concentration at half of the fitted maximal effect
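NADH formation kinetics: reaction with 30 uM PGE2 and 1 mM NAD+ (final), 20 nM enzyme, Tris-HCl pH 8 with Tween 20, after 15 min compound preincubation at room temperature. Fluorescence change, last versus first of five reads.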
KinaseGlo FLuc: Counterscreen for Luciferase (Kinase-Glo TM) Inhibition | AID 1379, 2008 | Potency, µM (doses to about 38.3 µM), for inactives: at the highest dose activity change, negative = inhibition, actives largely listed as inhibitors | Kinase-Glo luciferase, ATP luminescence, 8 min | Luciferin 4-monooxygenase (Photuris pensylvanica), Q27757 | 0.28% of 200,000 active; active means well fitted inhibition curve with a large enough effect; inconclusive means small, poorly fitted or top-dose-only effect; further: potency means the concentration at half of the fitted maximal effect; nearly all actives have a fitted effect of over 60% in size
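Recombinant Kinase-Glo luciferase, 10 uM ATP (linear range), luciferin; imidazole pH 7.2 / KCl / MgCl2 / Tween / BSA buffer; 8 min RT; luminescence.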
The depositor's hits bear a star; [ ] = another dose, or the depositor's remark. Most compounds without a hit are left out; they make up all but 10% or so of the library. Unless noted, the call rests on the fitted dose curve; in most records, active means well fitted inhibition curve with a large enough effect (not every such curve was filed as active); inconclusive means small, poorly fitted or top-dose-only effect, or another doubt; inactive means no such curve, though single readings can be large or run the other way. Unless noted, on the % scale 0 is the no-effect control and ±100 the full control effect.

For N[C@@H](Cc1ncccn1)C(=O)O the results were ALDH1A1 block -12%[13.5 µM], HPGD inh -4% and KinaseGlo FLuc -9%[7.66 µM].
`CCOc1ccc(N(CC(=O)N2CCc3ccccc32)S(=O)(=O)c2c(C)noc2C)cc1` gave LMNA splice mod -12%, ALDH1A1 block -2%, PNC assembly inh -3, HPGD inh -7% and KinaseGlo FLuc 3%.
`COc1cc(OC)c2c(=O)c(-c3ccccc3)c(C)oc2c1OC` gave LMNA splice mod -5%, ALDH1A1 block 14µM*, HPGD inh -1% and KinaseGlo FLuc 0%.
`Cc1nc(C)c(C(=O)NCc2ccccc2Cl)o1` gave LMNA splice mod inconclusive, ALDH1A1 block 22µM*, PNC assembly inh -14, HPGD inh 25µM* and KinaseGlo FLuc -1%.
`C[C@@H](C(=O)O)c1ccc(N2Cc3ccccc3C2=O)cc1` gave LMNA splice mod inconclusive, ALDH1A1 block 10%[20.9 µM], HPGD inh -2% and KinaseGlo FLuc inconclusive.
CC(C)(C)c1ccc(Cn2nnc3c(=O)[nH]c(C4CCCN(C(=O)Cc5cccs5)C4)nc32)cc1 (stereo not given) was read as LMNA splice mod inconclusive, ALDH1A1 block inconclusive, PNC assembly inh -25, HPGD inh -7% and KinaseGlo FLuc -8%.
Screening COc1ccc(OC)c(CNC(=O)c2cc(=O)[nH]c3ccc(S(=O)(=O)N4CCCCC4C)cc23)c1 (stereo not given) returned LMNA splice mod 2%[46 µM].
`Cc1ccc(C(=O)Nc2ccccc2C(=O)O)cc1NC(=O)COc1c(C)cccc1C` gave LMNA splice mod 10%[46 µM], ALDH1A1 block 8.9µM* and KinaseGlo FLuc 0%.
`CCOc1ccc(CN(C)C(=O)CCl)cc1` gave ALDH1A1 block 0.05µM* and KinaseGlo FLuc -1%.
`COc1ccc(C(C(=O)Nc2ccc(C(C)C)cc2)N(Cc2ccco2)C(=O)CC2NC(=O)NC2=O)cc1` (stereo not given) gave ALDH1A1 block 25µM* and KinaseGlo FLuc 1%.
`CCc1ccc(NC(=O)CSC2=Nc3ccccc3C3=NC(CC(=O)NCc4cccs4)C(=O)N23)cc1` (stereo not given) gave LMNA splice mod 9%[46 µM].
O=C(Nc1nc2ccccc2s1)c1cnccn1 was read as LMNA splice mod 5%, ALDH1A1 block -10%, PNC assembly inh -10, HPGD inh -16% and KinaseGlo FLuc 7.9µM*.
`COc1ccccc1N1CCN(C(=O)c2ccc3nc(-c4ccco4)c(-c4ccco4)nc3c2)CC1` gave LMNA splice mod inconclusive, ALDH1A1 block 13µM*, PNC assembly inh 23, HPGD inh -17% and KinaseGlo FLuc 1%.
Screening O=C(NCC(c1cccnc1)N1CCOCC1)C(=O)Nc1cccc(Cl)c1 (stereo not given) returned LMNA splice mod 12%[46 µM].
CC1=C(C(=O)Nc2ccccc2)C2(CCCCC2)C(C#N)=C(S)N1 was read as LMNA splice mod -3%, ALDH1A1 block 20µM*, PNC assembly inh 36, HPGD inh 25µM* and KinaseGlo FLuc -2%.
Screening Cc1nn(Cc2ccccc2)c(Cl)c1/C=C1\NC(=S)NC1=O returned ALDH1A1 block inconclusive and KinaseGlo FLuc 1%.
Screening O=C(c1ccc2c(c1)OCO2)C1CCCN(C(=O)c2cnn(Cc3ccccc3)c2)C1 (stereo not given) returned LMNA splice mod inconclusive, ALDH1A1 block 25µM* and KinaseGlo FLuc 0%.
`CCN(CC)S(=O)(=O)c1ccc(-c2nnc(SCC(=O)Nc3cc(OC)cc(OC)c3)o2)cc1` gave LMNA splice mod 3%, ALDH1A1 block 13µM*, PNC assembly inh -20, HPGD inh -9% and KinaseGlo FLuc -2%.
For COc1ccccc1C(=O)Nc1ccc2nc(SCC(=O)N(C)C)sc2c1 the results were LMNA splice mod 7%, ALDH1A1 block -8%, PNC assembly inh -114*, HPGD inh -5% and KinaseGlo FLuc -4%.
`Cc1nn(C)cc1S(=O)(=O)N1CCN(Cc2cccc(Cl)c2)CC1` gave LMNA splice mod 19%[46 µM], ALDH1A1 block 22µM* and KinaseGlo FLuc -8%.
`Cc1cc(C(=O)Nc2cccc([N+](=O)[O-])c2)c(C)o1` gave LMNA splice mod 7%, ALDH1A1 block -15%, PNC assembly inh -109*, HPGD inh 1% and KinaseGlo FLuc -4%.
Screening O=C(OCC(=O)N1c2ccccc2Sc2ccccc21)C1CC(=O)N(Cc2ccco2)C1 (stereo not given) returned LMNA splice mod -4%, ALDH1A1 block 35µM*, PNC assembly inh -21, HPGD inh -12% and KinaseGlo FLuc -1%.
Screening CN1CCN(C(=O)c2cc3nc(-c4ccc(F)cc4)cc(C(F)(F)F)n3n2)CC1 returned LMNA splice mod -4%, ALDH1A1 block -6%, PNC assembly inh 25, HPGD inh 11µM* and KinaseGlo FLuc -2%.
For c1ccc2c(c1)ncn2Cc1nnc2sc(-c3ccc4c(c3)OCO4)nn12 the results were LMNA splice mod -15%, ALDH1A1 block inconclusive, PNC assembly inh 1, HPGD inh inconclusive and KinaseGlo FLuc -4%.
Screening Clc1ccc(-c2nnc(-c3ccccc3)o2)c(Cl)c1 returned LMNA splice mod 11%, ALDH1A1 block 32µM*, PNC assembly inh 40, HPGD inh inconclusive and KinaseGlo FLuc inconclusive.
`NC(=S)N=Nc1c(O)n(CCCl)c2ccccc12` gave LMNA splice mod inconclusive, ALDH1A1 block inconclusive and KinaseGlo FLuc 4%.
Screening CCc1ccc(N(CC)C(=O)c2ccc3c(Cl)c4c(nc3c2)CCC4)cc1 returned LMNA splice mod inconclusive, ALDH1A1 block inconclusive, PNC assembly inh -3, HPGD inh inconclusive and KinaseGlo FLuc -1%.
For CCCC(CCC)C(=O)Nc1ccncc1 the results were LMNA splice mod -10%, ALDH1A1 block 5%, PNC assembly inh -6, HPGD inh 5% and KinaseGlo FLuc 0%.
`CC(/C=N/n1c(-c2ccco2)n[nH]c1=S)=C\c1ccccc1` gave LMNA splice mod 2%, ALDH1A1 block -5%, PNC assembly inh inconclusive, HPGD inh 2.5µM* and KinaseGlo FLuc 4%.
For COc1ccc(N=C2S/C(=C\c3ccc(C)o3)C(=O)N2CC(C)C)cc1 the results were LMNA splice mod 2%, ALDH1A1 block 8.9µM*, PNC assembly inh 14, HPGD inh -26% and KinaseGlo FLuc 3%.
Cn1cnc2c(ncn2[C@@H]2O[C@H](CO)[C@@H](O)[C@H]2O)c1=N was read as ALDH1A1 block 0%.
CCN(CC)C(=O)c1ccc(S(=O)(=O)NCc2cccnc2)cc1 was read as LMNA splice mod inconclusive, ALDH1A1 block 5%, PNC assembly inh 8, HPGD inh inconclusive and KinaseGlo FLuc -4%.
Screening CCCc1cc(=O)[nH]c(SCc2ccc(Cl)cc2)n1 returned LMNA splice mod 21%, ALDH1A1 block 1%, PNC assembly inh 32, HPGD inh 16µM* and KinaseGlo FLuc -1%.
Screening CC(=O)/C=C/n1c(=S)oc2ccccc21 returned LMNA splice mod inconclusive, ALDH1A1 block 7.9µM*, PNC assembly inh inconclusive, HPGD inh -21% and KinaseGlo FLuc -6%.
`COC(=O)C/C=C\[C@@H](C)[C@@H](/C=N\O[C@@H](C)CN1CCCCc2nc(C)c(C)cc21)OC` gave ALDH1A1 block 5%[13.5 µM].
